Laboratory results as given in PubChem BioAssay.

experiment: EMT-state selective cytotoxicity in co-culture – imaging, PC-3E GFP, TEM4-18 mCherry, primary screen (AID 1345086); details: PC-3E GFP / TEM4-18 mCherry co-culture, imaging cell counts; measured here: mesenchymal TEM4-18 mCherry cell survival; at 1 µM;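 further: cells exposed to compound for 72 h before imaging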

| Compound | normalised cell number |
| --- | --- |
| CCCCC(=O)O[C@]1(C(=O)CO)CCC2C3CCC4=CC(=O)CC[C@]4(C)C3[C@@H](O)C[C@@]21C (some centres undefined) | 0.97 |
| CCCCC/C=C/CCC(=O)N[C@H]1[C@H](Oc2c3cc4cc2Oc2ccc(cc2Cl)[C@@H](O[C@@H]2O[C@H](CO)[C@@H](O)[C@H](O)[C@H]2NC(C)=O)[C@@H]2NC(=O)[C@H](NC(=O)[C@@H]4NC(=O)[C@H]4NC(=O)C(Cc5ccc(c(Cl)c5)O3)NC(=O)[C@H](N)c3ccc(O)c(c3)Oc3cc(O)cc4c3)c3ccc(O)c(c3)-c3c(OC4O[C@H](CO)[C@@H](O)[C@H](O)[C@@H]4O)cc(O)cc3[C@@H](C(=O)O)NC2=O)O[C@H](CO)[C@@H](O)[C@@H]1O (some centres undefined) | 0.96 |
| CC(C)(C)NCC(O)COc1cccc2c1CCCC2=O (centres undefined) | 1.03 |
| CC(C)CCCC(C)[C@H]1CCC2C3CC=C4C[C@@H](O)CC[C@]4(C)C3CC[C@@]21C (some centres undefined) | 1.19 |
| CCC(=O)OCC(=O)[C@@]1(OC(=O)CC)[C@@H](C)CC2C3CCC4=CC(=O)C=C[C@]4(C)C3(F)[C@@H](O)C[C@@]21C (some centres undefined) | 1.37 |
| CC(=O)Nc1ccc(S(=O)(=O)Nc2onc(C)c2C)cc1 | 0.93 |
| CO/N=C(\C(=O)NC1C(=O)N2C(C(=O)OCOC(=O)C(C)(C)C)=C(/C=C\c3scnc3C)CSC12)c1csc(N)n1 (centres undefined) | 1.12 |
| CC1C/C=C/C=C/C=C/C=C/C(O[C@@H]2O[C@H](C)[C@@H](O)[C@H](N)[C@@H]2O)CC2OC(O)(CC(O)CC3OC3/C=C/C(=O)O1)CC(O)C2C(=O)O (some centres undefined) | 1.06 |
| C[C@]12CCC(=O)C=C1C=CC1C2CC[C@@]2(C)C1CC[C@@]21CCC(=O)O1 (some centres undefined) | 0.92 |
